Screening data from PubChem BioAssay.
Sfp inh – qHTS Assay for Inhibitors of Bacillus subtilis Sfp phosphopantetheinyl transferase (PPTase) | Biochemical Sfp PPTase activity, qHTS | AID 1490, 2009 | Potency, µM, for the others: largest response in the series, negative = inhibition, actives largely listed as inhibitors | 4'-phosphopantetheinyl transferase ffp (Bacillus subtilis), Q9F4F7 | 310,000 compounds, 3.5% hits;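 note: the enzyme is Sfp with the accession as filed and its product quenches rhodamine fluorescence; 0% = enzyme reaction without inhibitor and -100% = no enzyme wells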
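Compounds were incubated with enzyme (final 15 nM) for 15 min at room temperature before substrate addition started the reaction. Fluorescence at 525 nm excitation, 598 nm emission was recorded immediately and after 30 minutes.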
VP16 counter – VP16 counterscreen qHTS for inhibitors of ROR gamma transcriptional activity. Drosophila S2 Gal4-VP16 UAS-luciferase, luminescence, 20 h. Potency, µM (series often up to 53.6 µM), for the others: at the top dose activity, negative = inhibition, actives largely listed as inhibitors. 310,000 compounds, 3.5% hits. AID 2546, 2010;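 note: Gal4-VP16 expression switched on by copper sulfate through the metallothionein promoter; nearly all actives have a fitted effect of over 50% in size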
RORg inh – qHTS for inhibitors of ROR gamma transcriptional activity; Potency, µM (highest dose often 53.6 µM), for inactives: top-dose activity change, negative = inhibition, actives largely listed as inhibitors; Drosophila S2 Gal4-RORgamma UAS-luciferase reporter, 20 h; 310,000 compounds, 5.4% hits; note: nearly all actives have a fitted effect of over 60% in size
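Luminescence from a UAS-regulated Photinus luciferase reporter in stably transfected Drosophila Schneider cells is measured; decreased signal marks ROR gamma inhibition. Fusion expression is induced by 700 uM copper sulfate for 20 hr.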
ALDH1A1 block – qHTS Assay for Inhibitors of Aldehyde Dehydrogenase 1 (ALDH1A1); Aldehyde dehydrogenase 1A1 (Homo sapiens), P00352; Purified ALDH1A1, NADH fluorescence, propionaldehyde substrate; Potency, µM (series often up to 75.3 µM), for inactives: at the top dose activity, negative = inhibition, most hits filed as inhibitors; 220,000 compounds, 7.3% hits; AID 1030, 2008; active = well fitted inhibition curve with a large enough effect, not every such curve was filed as active; inconclusive = small, poorly fitted or top-dose-only effect, or another doubt; inactive = no such curve, though single readings can be large or run the other way;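 note: plate controls were no enzyme wells and a reference inhibitor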
PLK1 PBD block – qHTS for Inhibitors of PLK1-PDB (polo-like kinase 1 - polo-box domain): Primary Screen. Serine/threonine-protein kinase PLK1 (Homo sapiens), P53350. Plk1 PBD binding of FITC phosphopeptide, fluorescence polarization. Potency, µM, for inactives: max response, negative = inhibition, actives largely listed as inhibitors. 360,000 compounds, 2.8% hits. AID 720504, 2013; note: series mostly up to about 57 µM; nearly all actives have a fitted effect of over 65% in size
Target sequence (P53350 whole entry, looked up, the tested form may be a part): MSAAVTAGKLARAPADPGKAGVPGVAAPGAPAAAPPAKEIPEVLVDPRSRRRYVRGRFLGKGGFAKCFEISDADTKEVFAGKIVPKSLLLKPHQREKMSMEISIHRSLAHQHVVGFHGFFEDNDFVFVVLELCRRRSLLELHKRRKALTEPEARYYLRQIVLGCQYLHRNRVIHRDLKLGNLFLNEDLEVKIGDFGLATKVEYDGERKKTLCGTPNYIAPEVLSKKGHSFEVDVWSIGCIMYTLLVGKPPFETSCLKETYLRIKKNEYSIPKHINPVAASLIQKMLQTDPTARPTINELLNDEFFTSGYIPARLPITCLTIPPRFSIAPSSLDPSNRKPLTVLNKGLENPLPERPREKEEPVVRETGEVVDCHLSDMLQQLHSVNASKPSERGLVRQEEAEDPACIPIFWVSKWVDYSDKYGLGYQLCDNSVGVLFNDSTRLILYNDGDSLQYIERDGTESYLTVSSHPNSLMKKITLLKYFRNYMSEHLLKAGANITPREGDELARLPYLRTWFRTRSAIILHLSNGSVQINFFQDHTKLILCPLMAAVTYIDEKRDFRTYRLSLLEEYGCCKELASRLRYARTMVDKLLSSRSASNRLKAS
An asterisk follows results filed as active; ? = inconclusive; nt = not tested or not shown; ! = not active in a repeat; [ ] = remark or other dose. A selection: hits, their analogues and other compounds. The true share with any hit is near 12%. Unless noted, calls come from the whole dose curve; as a rule, active = well fitted curve in the direction sought with a large enough effect; inconclusive = small, poorly fitted or top-dose-only effect, or another doubt; inactive = no such curve, though single readings can be large; an effect the other way counts as inactive or inconclusive. Unless noted, % is set by controls: 0 for no effect and ±100 for the full control effect; potency is the fitted concentration of half-maximal effect.

SMILES | Sfp inh | VP16 counter | RORg inh | ALDH1A1 block | PLK1 PBD block
COc1cc([N+](=O)[O-])ccc1NC(=O)Nc1ccc(C(=O)N2CCCC2)cc1 | -15% | -10% | -1% | nt | 2%
CSCCC(=O)Nc1nc(-c2ccccn2)cs1 | -68% | -18% | 13µM* | 28µM* | ?
COc1cccc2cc(-c3cc(=O)oc4cc(C)c(OCC(C)=O)cc34)oc12 | 10% | 0% | 1% | nt | 17µM*
Cc1ccc(F)c(NC(=S)Nc2cccc3ccccc23)c1 | -18% | ? | 11µM* | nt | nt
CC(C)C(=O)C(C)(C)CCc1ccccn1 | nt | nt | nt | 5%[13.5 µM] | nt
Nc1nc(-c2cccs2)c(-c2cccs2)s1 | 5% | 6% | -8% | nt | ?
CCCSc1cc(NCCOC(=O)CCC)c([N+](=O)[O-])c2nonc12 | -18% | ? | ? | ? | 17µM*
CCOc1ccc(Cl)cc1-c1cc(C(=O)Nc2ccc(F)cc2)[nH]n1 | nt | nt | nt | nt | 4%
O=C(O)CCN1C(=O)C2C3CC(C2C1=O)C1C(c2ccccc2)c2sc(=O)n(-c4ccccc4)c2SC31 (configuration not stated) | ? | -1% | 1% | ? | 42µM*
O=C(O)[C@H]1CCCN1 | 45µM*! | -3% | -10% | 9% | nt
CN(C(=O)CCc1ccccc1F)C1CCCN(Cc2ccccc2F)C1 (configuration not stated) | 8% | 4% | 32% | nt | 3.4µM*
CC(C)C1C(c2ccccc2)NC(c2ccccc2)CC1(O)c1ccc(F)cc1 (configuration not stated) | 56µM* | ? | ? | nt | 2%
CCC(O)CNc1nc(-n2nc(C)cc2C)nc2sc3c(c12)CCCC3 (configuration not stated) | 5% | ? | 2.5µM* | -1% | nt
Cc1cc(C)c2ccc(C(=O)O)nc2c1O | 20% | 12% | -1% | -4% | -18%
Cc1onc(-c2ccccc2Cl)c1C(=O)N1CCc2ccccc21 | 4% | nt | 8%[0.365 µM] | 3% | -11%
CCCn1c(-c2ccc(F)cc2)nc2c(N3CCCN(Cc4ccccc4)CC3)nc(C)nc21 | 22µM* | ? | 8% | ? | nt
Cc1cc(-c2n[nH]c(=S)n2-c2ccccc2)nn1C | 79µM* | -7% | -24% | ? | 4%
COc1ccc(CCNC(=S)Nc2ccccc2C)cc1 | 0% | 20µM* | 5µM* | 4% | -6%
COC(=O)c1ccccc1S(=O)(=O)NNC(=O)Nc1ccccc1 | 16% | ? | 11µM* | nt | -4%
Cc1ccc2cc(CCNC(=O)c3ccc(S(=O)(=O)N4CCOCC4)cc3)c(=O)[nH]c2c1 | 17% | -4% | 15% | nt | 1%
CCOC(=O)COc1c(Cl)cc(C2NC(=S)NC(c3ccccc3)=C2C(C)=O)cc1OCC (configuration not stated) | 8% | 3.2µM* | 3.5µM* | -1% | -6%
CCOC(=O)[C@]12CCC=C1N(CCC1=CCCCC1)C(=O)[C@H](CC(=O)N1CCCC1)C2 | nt | nt | nt | nt | -21%
COc1cc(/C=N/NC(=O)C(=O)NCC2CCCO2)cc(Cl)c1O (configuration not stated) | 17% | -1% | 12% | nt | 6%
Cc1nn(C)c(C)c1S(=O)(=O)N(CC(=O)N1CCc2ccccc21)c1ccc(C(C)C)cc1 | 9% | 8% | -20% | 12% | -11%
COc1cc2c(cc1OC)C(=O)N(C)CC2 | 23% | 5% | 8% | 7% | 7%
SMILES | Sfp inh | VP16 counter | RORg inh | ALDH1A1 block | PLK1 PBD block
Brc1ccccc1/C=N/Nc1ccccn1 | 16% | -2% | ? | -1% | -6%
O=C(CSc1ccccc1)NCc1ccco1 | 15% | 6% | -8% | 6% | -15%
CC(C)c1ccc(NC(=S)N2CCCC2)cc1 | 10% | ? | 10µM* | nt | -5%
COc1cccc(Cn2c(=O)c(CCc3ccccc3)nc3cnc(OC)nc32)c1 | ? | -4% | 23% | 3% | nt
NC(=O)NNC1=Nc2cccc3cccc1c23 | 4% | -11% | -35% | -1% | -8%
CCNC(=S)NNc1nncc2ccccc12 | 4µM* | 3.2µM* | 0.5µM* | ? | -10%
O=c1[nH]ccc2c(S(=O)(=O)N3CCCNCC3)cccc12 | 6% | 1% | 3% | ? | nt
CC1C(=O)N(S(=O)(=O)c2ccc([N+](=O)[O-])cc2)[C@H]1c1ccc2ccccc2c1 (some centres not stated) | -21% | -9% | 1% | nt | nt
CC(C)[C@H](Nc1nc(-c2ccccc2)nc2c1oc1ccccc12)C(=O)O | 22% | -6% | 17% | 1.1µM* | -8%
COc1cc(OC)nc(Nc2nc(CN)cs2)n1 | nt | nt | nt | nt | -11%
CN(C)c1ccc(NC(=O)CSc2nnc(-c3cccs3)n2Cc2ccco2)cc1 | 1% | 0% | 13% | 18µM* | 0%
NC(=O)c1c(NC(=O)C2c3ccccc3Oc3ccccc32)sc2c1CCCCC2 | 35µM* | 25% | 0% | ? | ?
CCN(CC(=O)Nc1c(C(=O)OC)[nH]c2ccc(Cl)cc12)c1ccc2c(c1)OCO2 | -18% | -2% | 45% | ? | -18%
CNC(=O)NC(=O)CSc1nc2cc(C(=O)OC)ccc2c(=O)n1-c1ccccc1 | 10% | 22µM* | -44% | ? | -6%
COc1cc2c(cc1C=O)OC(C)C2 (configuration not stated) | 17% | -2%[10 µM] | 16% | ? | 8%
CCOc1cccc(C(=O)Nc2cccc(C(C)=O)c2)c1 | -14% | 9% | 3% | 6% | -5%
Nc1ccc(S(=O)(=O)c2ccccc2)nc1 | ? | -8% | -21% | nt | -1%
CCN(CC)C(=O)c1ccc(Oc2ccc([N+](=O)[O-])cc2Cl)cc1 | -9% | -8% | 39% | ? | -15%
CN1C=CC=C/C1=C1\SC(=S)N(c2ccccc2)C1=O | 25µM* | -4% | -28% | 11µM* | -19%
C#Cc1ccc([C@@H]2C=C(C(=O)OCC=C)O[C@H](OCCCCO)C2)cc1 | 2% | -3% | 9% | 16µM* | -9%
COc1ccc(O)c(/C=N/Nc2nc3ccccc3[nH]2)c1 | ? | ? | ? | 5% | -4%
CNc1ccccc(-c2ccc3ccccc3n2)c1=O | 56µM* | -29% | -36% | 3% | -9%
